Assay results taken from PubChem BioAssay (Tox21).
Inconclusive results are not listed. The source made the active and inactive calls. Unless noted, calls follow the shape of the dose curve; as a rule, active = well fitted curve in the direction sought with a large enough effect in the repeat runs; inconclusive = weak or mixed curves; inactive = no such curve, though single readings can be large; an effect the other way counts as inactive or inconclusive.

Key:
[1] = qHTS assay to identify small molecule agonists of the peroxisome proliferator-activated receptor delta (PPARd) signaling pathway - cell viability counter screen (AID 743211); also: nearly all actives have a fitted effect of over 55% in size
How it was run: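 Viability was measured as CellTiter-Glo luminescence (30 min, room temperature) in the same wells as the beta-lactamase readout. GeneBLAzer PPARd UAS-bla HEK293H cells received compound after 5 h plating and were incubated 17 h at 37 C.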

[2] = target: Peroxisome proliferator-activated receptor delta (Homo sapiens) (UniProt Q03181); test: qHTS assay to identify small molecule agonists of the peroxisome proliferator-activated receptor delta (PPARd) signaling pathway (AID 743212; calls by dose curve)
Chain of Peroxisome proliferator-activated receptor delta (Homo sapiens) (Q03181 whole entry, looked up): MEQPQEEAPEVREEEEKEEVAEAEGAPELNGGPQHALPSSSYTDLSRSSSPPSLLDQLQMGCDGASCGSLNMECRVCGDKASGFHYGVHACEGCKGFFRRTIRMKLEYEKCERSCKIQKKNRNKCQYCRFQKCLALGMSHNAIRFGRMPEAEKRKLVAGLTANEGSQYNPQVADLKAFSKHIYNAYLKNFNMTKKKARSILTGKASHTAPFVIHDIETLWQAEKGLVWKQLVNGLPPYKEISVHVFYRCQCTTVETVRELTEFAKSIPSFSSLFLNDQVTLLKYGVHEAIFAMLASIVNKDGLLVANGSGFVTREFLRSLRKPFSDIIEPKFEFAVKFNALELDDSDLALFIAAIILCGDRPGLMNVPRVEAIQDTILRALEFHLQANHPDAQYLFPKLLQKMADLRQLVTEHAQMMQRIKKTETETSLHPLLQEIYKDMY
How it was run: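 A PPARd-bla HEK293H line with beta-lactamase under an Upstream Activator Sequence is treated with compounds at 37 C. Substrate loading for 2 h at room temperature precedes the fluorescence measurement.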

[3] = target: Peroxisome proliferator-activated receptor delta (Homo sapiens) (UniProt Q03181); test: qHTS assay to identify small molecule antagonists of the peroxisome proliferator-activated receptor delta (PPARd) signaling pathway (AID 743215; active = well fitted inhibition curve with a large enough effect in the signal ratio in the repeat runs, not every such curve was filed as active; the % refers to the signal ratio;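 also: cells stimulated with agonist L165041 at 300 nM final during compound exposure; series mostly up to about 62 µM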)
How it was run: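 Read-out is beta-lactamase FRET fluorescence, measured 2 h after substrate addition at room temperature. Beforehand, UAS-bla HEK293H cells carrying the PPARd reporter were exposed to compounds with L165041 at 300 nM final for 17 h at 37 C.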

[4] = qHTS assay to identify small molecule agonists of the farnesoid-X-receptor (FXR) signaling pathway - cell viability counter screen (AID 743218); also: nearly all actives have a fitted effect of over 45% in size
How it was run: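 HEK 293T FXR-bla cells; 5 h pre-incubation, 16 h compound exposure at 37 C; LiveBLAzer substrate 2 h RT, then CellTiter-Glo 30 min RT, luminescence.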

[5] = qHTS assay to identify small molecule antagonists of the farnesoid-X-receptor (FXR) signaling pathway - cell viability counter screen (AID 743221; active = well fitted cell-killing curve with a large enough effect in the repeat runs, not every such curve was filed as active; also: nearly all actives have a fitted effect of over 50% in size)
How it was run: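 Cytotoxicity counter screen run in the FXR-bla reporter wells: HEK 293T cells exposed to compound with 50 uM (final) chenodeoxycholic acid for 16 h, 37 C, then viability measured by CellTiter-Glo luminescence after 30 min, room temperature.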

[6] = target: Vitamin D3 receptor (Homo sapiens) (UniProt P11473); test: qHTS assay to identify small molecule agonists of the vitamin D receptor (VDR) signaling pathway (AID 743222; calls by dose curve)
Chain of Vitamin D3 receptor (Homo sapiens) (P11473 whole entry, looked up): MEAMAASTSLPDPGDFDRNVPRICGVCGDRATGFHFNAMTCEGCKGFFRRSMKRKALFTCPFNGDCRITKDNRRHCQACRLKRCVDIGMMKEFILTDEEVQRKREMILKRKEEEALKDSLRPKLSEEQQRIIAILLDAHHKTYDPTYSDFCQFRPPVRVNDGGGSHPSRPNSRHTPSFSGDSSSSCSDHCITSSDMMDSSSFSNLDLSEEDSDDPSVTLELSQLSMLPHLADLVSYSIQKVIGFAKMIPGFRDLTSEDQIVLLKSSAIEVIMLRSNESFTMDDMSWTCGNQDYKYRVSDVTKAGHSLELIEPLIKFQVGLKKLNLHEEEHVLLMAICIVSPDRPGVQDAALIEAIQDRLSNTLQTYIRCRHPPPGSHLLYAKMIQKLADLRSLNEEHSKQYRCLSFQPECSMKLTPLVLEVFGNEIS
How it was run: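 VDR-bla cells, 2,000/well; 4 h preincubation 37C; cpd (DMSO) 16 h; LiveBLAzer B/G substrate 2 h RT; fluorescence intensity read.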

[7] = target: Vitamin D3 receptor (Homo sapiens) (UniProt P11473); test: qHTS assay to identify small molecule antagonists of the vitamin D receptor (VDR) signaling pathway (AID 743223; active = well fitted inhibition curve with a large enough effect in the signal ratio in the repeat runs, not every such curve was filed as active; the % refers to the signal ratio)
How it was run: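 Antagonist mode: compound added to VDR-bla cells alongside agonist 1alpha,25-dihydroxyvitamin D3 (3 nM final), incubation 16 h at 37C. Read-out is LiveBLAzer FRET fluorescence, 2 h at room temperature.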

[8] = qHTS assay to identify small molecule antagonists of the peroxisome proliferator-activated receptor delta (PPARd) signaling pathway - cell viability counter screen (AID 743213); also: nearly all actives have a fitted effect of over 50% in size
How it was run: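 CellTiter-Glo was added to PPARd-bla HEK293H wells following 17 h compound treatment in the presence of 300 nM L165041. Luminescence was recorded after 30 min at room temperature.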

[9] = target: Bile acid receptor (Homo sapiens) (UniProt Q96RI1); test: qHTS assay to identify small molecule antagonists of the farnesoid-X-receptor (FXR) signaling pathway (AID 743217; active = well fitted inhibition curve with a large enough effect in the signal ratio in the repeat runs, not every such curve was filed as active; the % refers to the signal ratio)
Chain of Bile acid receptor (Homo sapiens) (Q96RI1 whole entry, looked up): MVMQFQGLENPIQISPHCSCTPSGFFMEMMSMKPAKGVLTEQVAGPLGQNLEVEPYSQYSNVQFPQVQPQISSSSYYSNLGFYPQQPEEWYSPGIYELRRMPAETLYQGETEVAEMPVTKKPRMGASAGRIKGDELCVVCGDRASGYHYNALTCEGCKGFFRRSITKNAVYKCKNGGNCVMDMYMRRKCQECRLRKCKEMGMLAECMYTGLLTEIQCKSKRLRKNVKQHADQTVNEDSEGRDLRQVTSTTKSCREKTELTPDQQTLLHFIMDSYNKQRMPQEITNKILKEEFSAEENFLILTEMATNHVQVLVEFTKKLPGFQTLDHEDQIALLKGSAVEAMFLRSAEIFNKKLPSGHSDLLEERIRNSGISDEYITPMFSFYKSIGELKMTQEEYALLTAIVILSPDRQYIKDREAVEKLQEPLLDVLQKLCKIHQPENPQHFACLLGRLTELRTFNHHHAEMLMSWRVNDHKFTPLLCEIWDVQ
How it was run: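 HEK 293T FXR-UAS-bla, 5000 cells/well; compound + CDCA 50 uM final; 16 h, 37 °C; B/G FRET substrate 2 h RT; fluorescence.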

[10] = target: Bile acid receptor (Homo sapiens) (UniProt Q96RI1); test: qHTS assay to identify small molecule agonists of the farnesoid-X-receptor (FXR) signaling pathway (AID 743220; active = well fitted activation curve with a large enough effect in the signal ratio in the repeat runs, not every such curve was filed as active; the % refers to the signal ratio)
How it was run: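 Beta-lactamase reporter under UAS control in GeneBLAzer FXR HEK 293T cells (5000/well) measured with LiveBLAzer FRET substrate after 2 h at room temperature. Compound exposure lasted 16 h at 37C.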
% is scaled to controls: 0 for no effect and ±100 for the full control effect.

[O-][n+]1cccc(/C(Cl)=N/OC[C@@H](O)CN2CCCCC2)c1
inactive: outcome [1] | outcome [2] | outcome [3] | outcome [4] | outcome [5]

CC(O)COC(C)(C)C (configuration not stated)
inactive: outcome [1] | outcome [2] | outcome [3] | outcome [4] | outcome [5] | outcome [6] | outcome [7]

CC1(C)Oc2ccc(C#N)cc2[C@@H](N2CCCC2=O)[C@@H]1O
inactive: outcome [1] | outcome [8] | outcome [9] | outcome [4] | outcome [10] | outcome [5]

CCc1occc(=O)c1O
inactive: outcome [1] | outcome [2] | outcome [3] | outcome [9] | outcome [5]

CC(C)c1ccc(C=O)cc1
inactive: outcome [1] | outcome [2] | outcome [3] | outcome [5] | outcome [6]

Cc1cc(-c2ccccc2)nnc1NCCN1CCOCC1
inactive: outcome [1] | outcome [2] | outcome [4] | outcome [5] | outcome [6] | outcome [7]

CCCCCCCCCCCCCCC(=O)NC(CO)CCCCCCCCCCCCCC (configuration not stated)
inactive: outcome [1] | outcome [2] | outcome [9] | outcome [4] | outcome [10] | outcome [5] | outcome [6] | outcome [7]

CCNC(=O)NCc1cccc(Cl)c1
inactive: outcome [1] | outcome [2] | outcome [3] | outcome [9] | outcome [10] | outcome [5] | outcome [6] | outcome [7]

CN(C)CCCCl
inactive: outcome [1] | outcome [2] | outcome [9] | outcome [4] | outcome [5] | outcome [6]

CCN(CC)CCN
inactive: outcome [1] | outcome [8] | outcome [9] | outcome [5] | outcome [6] | outcome [7]

Cn1nnc2c(C(N)=O)ncn2c1=O
inactive: outcome [1] | outcome [2] | outcome [3] | outcome [9] | outcome [4] | outcome [5] | outcome [6] | outcome [7]

CCO
inactive: outcome [1] | outcome [2] | outcome [9] | outcome [4] | outcome [5] | outcome [6] | outcome [7]

CCCCCCCCCCCCCCCCCCOCCO
inactive: outcome [1] | outcome [2] | outcome [3] | outcome [9] | outcome [10] | outcome [5] | outcome [6] | outcome [7]

CCC(C(=O)OCCN1CCOC(c2ccccc2)C1C)c1ccccc1 (configuration not stated)
inactive: outcome [1] | outcome [2] | outcome [4] | outcome [5] | outcome [6]

CCCCCCC1(C)CCC(=O)O1 (configuration not stated)
inactive: outcome [1] | outcome [2] | outcome [4] | outcome [5] | outcome [6] | outcome [7]

CCC[C@@H]1C[C@@H](C(=O)N[C@@H]([C@H]2O[C@H](SC)[C@H](O)[C@@H](O)[C@H]2O)[C@@H](C)O)N(C)C1
inactive: outcome [1] | outcome [2] | outcome [3] | outcome [4] | outcome [5]

c1ccc(B(c2ccccc2)c2ccccc2)cc1
inactive: outcome [1] | outcome [2] | outcome [9] | outcome [4] | outcome [5] | outcome [6] | outcome [7]

CCCCCCCCCCCCCCCCCC#N
inactive: outcome [1] | outcome [2] | outcome [4] | outcome [5]

O=Cc1ccccc1Cl
inactive: outcome [1] | outcome [8] | outcome [9] | outcome [4] | outcome [10] | outcome [5] | outcome [6] | outcome [7]

NCC1(Cc2noc(=O)[nH]2)CCCCC1
inactive: outcome [1] | outcome [2] | outcome [3] | outcome [4] | outcome [5] | outcome [6] | outcome [7]

C[C@]12CCC(=O)C=C1CC[C@H]1[C@@H]3CC[C@](O)(C(=O)CO)[C@@]3(C)C[C@H](O)[C@@]12F
inactive: outcome [1] | outcome [2] | outcome [3] | outcome [9] | outcome [10] | outcome [5] | outcome [6] | outcome [7]

CC(=O)CCC1=C(C)CCCC1(C)C
inactive: outcome [1] | outcome [2] | outcome [3] | outcome [4] | outcome [5] | outcome [6]

CCC(C)OC(C)CC (configuration not stated)
inactive: outcome [1] | outcome [2] | outcome [3] | outcome [5] | outcome [6]

Fc1ccccc1
inactive: outcome [1] | outcome [2] | outcome [4] | outcome [5] | outcome [6]

CC(=O)O[Si](C)(OC(C)=O)OC(C)=O
inactive: outcome [1] | outcome [2] | outcome [3] | outcome [5] | outcome [6] | outcome [7]

COC(=O)c1ccccc1C(=O)O
inactive: outcome [1] | outcome [2] | outcome [3] | outcome [5] | outcome [6] | outcome [7]

Cc1c(NC(=O)c2cccnc2)c(=O)n(-c2ccccc2)n1C
inactive: outcome [1] | outcome [2] | outcome [3] | outcome [9] | outcome [5] | outcome [6] | outcome [7]

N[C@@H](CSCCCO)C(=O)O
inactive: outcome [1] | outcome [8] | outcome [3] | outcome [4] | outcome [5] | outcome [6] | outcome [7]

OC1OCCOC1O (configuration not stated)
inactive: outcome [1] | outcome [8] | outcome [4] | outcome [10] | outcome [5] | outcome [6] | outcome [7]

CC1=NN(c2ccc(S(=O)(=O)O)cc2)C(=O)C1
inactive: outcome [1] | outcome [8] | outcome [4] | outcome [5] | outcome [6]

CN(C)CC/C=C1/c2ccccc2COc2ccc(CC(=O)O)cc21
inactive: outcome [1] | outcome [5]

c1ccc(-c2nn[nH]n2)cc1
inactive: outcome [1] | outcome [9] | outcome [4] | outcome [10] | outcome [5] | outcome [6] | outcome [7]

N[C@@H](Cc1ccc(O)cc1)C(=O)O
inactive: activity change, negative = cytotoxicity [1] 3.38% [at 13.2 µM] | viability change, negative = cytotoxic [8] 14.5% [at 13.7 µM] | viability change, negative = cytotoxic [4] -2.1% [at 13.2 µM] | activity change, negative = cytotoxicity [5] -1.49% [at 13.2 µM] | activation [6] 10.9% [at 13.4 µM] | activity change, negative = inhibition [7] 1.57% [at 6.95 µM]

CN(C)CCCO[C@@H]1[C@H]2OC(C)(C)O[C@H]2O[C@@H]1C(O)CO (some centres not stated)
inactive: outcome [1] | outcome [4] | outcome [5] | outcome [6] | outcome [7]

CC(=O)OCC(=O)Nc1cc(C#N)cc(NC(=O)COC(C)=O)c1Cl
inactive: outcome [1] | outcome [4] | outcome [5] | outcome [6] | outcome [7]

COc1cc(OC)nc(O[C@H](C(=O)O)C(OC)(c2ccccc2)c2ccccc2)n1
inactive: outcome [1] | outcome [8] | outcome [4] | outcome [5] | outcome [6] | outcome [7]

O=C1NC(c2ccccc2)(c2ccccc2)C(=O)N1COP(=O)(O)O
inactive: outcome [1] | outcome [8] | outcome [5] | outcome [6] | outcome [7]

CCCCCC/C=C/C(=O)OC
inactive: outcome [1] | outcome [8] | outcome [10] | outcome [5] | outcome [6] | outcome [7]

Cc1c(Cl)cccc1Cl
inactive: outcome [1] | outcome [5] | outcome [6] | outcome [7]

C=CCCCCCCCC
inactive: outcome [2] | outcome [8] | outcome [3] | outcome [4] | outcome [5] | outcome [6]

OC[C@H]1O[C@@H](O[C@@H]2[C@@H](CO)O[C@](O)(CO)[C@H]2O)[C@H](O)[C@@H](O)[C@H]1O
inactive: outcome [1] | outcome [8] | outcome [4] | outcome [5] | outcome [6]

O=C=NCC1CCCC(CN=C=O)C1 (configuration not stated)
inactive: outcome [1] | outcome [8] | outcome [4] | outcome [6] | outcome [7]

Cc1cc(C)c(C(=O)O)c(C)c1
inactive: outcome [1] | outcome [8] | outcome [4] | outcome [5]

CC(=O)C(C)O (configuration not stated)
inactive: outcome [2] | outcome [8] | outcome [3] | outcome [9] | outcome [10] | outcome [5] | outcome [6] | outcome [7]

COC(=O)c1cccc(Cl)c1
inactive: outcome [2] | outcome [8] | outcome [3] | outcome [9] | outcome [10] | outcome [5] | outcome [6] | outcome [7]

O=C[O][Al]([O]C=O)[O]C=O
inactive: outcome [2] | outcome [8] | outcome [3] | outcome [9] | outcome [4] | outcome [5] | outcome [6]

Cc1ccc(C(=O)O)cc1[N+](=O)[O-]
inactive: outcome [1] | outcome [4] | outcome [5] | outcome [6]

C/C=C(\C)C(=O)OCCc1ccccc1
inactive: outcome [2] | outcome [8] | outcome [3] | outcome [9] | outcome [4] | outcome [5]

CCCCOCC(C)O (configuration not stated)
inactive: outcome [1] | outcome [4] | outcome [5] | outcome [6]
